MCF10A rerep – induces DNA re-replication in MCF 10a normal breast cells; MCF 10A DNA re-replication, Hoechst nuclear intensity, 48 h; Potency, µM (highest dose often 46.1 µM), most hits filed as activators; 350,000 tested, 2.9% active; AID 624296; further: nearly all actives have a fitted effect of over 50% in size
SW480 rereplic – DNA re-replication induction in SW480 cells. SW480 DNA re-replication, Hoechst DNA content imaging, 48 h. Potency, µM (titrated, usually from 46.1 µM), most hits filed as activators. 340,000 tested, 1.8% active. AID 624297; further: nearly all actives have a fitted effect of over 55% in size
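Compounds, transferred as 23 nL by pin tool, were incubated with cells for 48 hr; DNA content per nucleus was then quantified by Hoechst staining and fluorescence plate imaging.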
Giardia killer – Giardia lamblia killing | AID 540267 | activity change, % at 7.66 µM, hits read low | 340,000 tested, 0.15% active | Giardia lamblia trophozoite viability; in the data active means activity change below about -80%; inconclusive means between about -30% and that limit;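 further: parasites exposed to compound for two days anaerobically before the ATP read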
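Trophozoite viability was measured as ATP-dependent luminescence, read 15-30 min after reagent addition. Before that, parasites at 100 cells/well were exposed to compounds for 48 h, anaerobically, at 37 deg C.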
uPA generation – cell surface uPA generation inhibition. 330,000 tested, 0.31% active. cell surface uPA generation assay, qHTS. Potency, µM (series often up to 38.3 µM), hits mostly inhibitors; active means well fitted inhibition curve with a large enough effect; inconclusive means small, poorly fitted or top-dose-only effect; inactive means no such curve, though single readings can be large or run the other way; tested in mouse RAW 264.7 cells; further: nearly all actives have a fitted effect of over 55% in size
Large screens that a line does not name were inactive. Only some compounds are listed: those with a hit (about 4.3% of all), similar ones and a draw of the others. Unless noted, the call rests on the fitted dose curve; in most records, active means well fitted activation curve with a large enough effect; inconclusive means small, poorly fitted or top-dose-only effect; inactive means no such curve, though single readings can be large or run the other way.

CC(=O)c1ccc(S(=O)(=O)Nc2ccc(C(=O)NCCCn3ccnc3)cc2)cc1	none
CCc1cc(CNC(=O)C2CCC(=O)N(CCc3cccc(F)c3)C2)on1 (configuration not stated)	none
Cc1cccc(N(CC(=O)NCC2CCCO2)C(=O)CCC(=O)Nc2nccs2)c1 (configuration not stated)	none
N#CC1=C(N)OC2=C(CC/C2=C\c2ccccc2Cl)C1c1ccccc1Cl (configuration not stated)	MCF10A rerep inconclusive, SW480 rereplic inconclusive
O=S(=O)(Nc1ccc(Br)cc1)c1cccc(NS(=O)(=O)c2cccs2)c1	MCF10A rerep 7.3µM, uPA generation inconclusive
CCCCCN1C=CC(=C2C(=O)c3ccccc3C2=O)C=C1	Giardia killer -92, uPA generation 0.022µM
Cc1nn(Cc2ccc(C(=O)NN)cc2)c(C)c1Cl	none
N#Cc1c(SCC(=O)Nc2nc3ccccc3s2)sc2c(O)cc(=O)[nH]c12	MCF10A rerep inconclusive, SW480 rereplic 18µM, uPA generation inconclusive
O=C(CN1C(=O)C2CC=CCC2C1=O)Nc1nc(-c2ccc(F)c(F)c2)cs1 (configuration not stated)	none
COc1ccc(-n2nnnc2SCC(=O)Nc2cc(OC)c([N+](=O)[O-])cc2C)cc1	MCF10A rerep 4.6µM
O=C1/C(=C\c2cccc([N+](=O)[O-])c2O)SC(=S)N1Cc1ccccc1	none
CCN(CC)C1Oc2cc3c(cc2C(c2cc(OC)c(O)c(OC)c2)C1C)OCO3 (configuration not stated)	MCF10A rerep inconclusive, SW480 rereplic inconclusive
Fc1ccc(-c2cn3cc(C(F)(F)F)cc(Cl)c3n2)cc1	MCF10A rerep inconclusive, SW480 rereplic inconclusive
Cc1ccc2nc(-c3ccc(NC(=O)CN4C(=O)c5ccccc5C4=O)cc3)sc2c1	MCF10A rerep 16µM, SW480 rereplic 21µM
O=C(C[C@H]1C[C@H](C(=O)N2CCCCC2)[C@@]2(CCc3ccccc3)c3[nH]c4ccc(Cl)cc4c3CCN2C1=O)NCCC1=CCCCC1	none
CN1CCN2c3ccccc3CC3(C(=O)OC(C)(C)OC3=O)C2C1 (configuration not stated)	none (no result: MCF10A rerep, SW480 rereplic, uPA generation)
Cc1cc(=O)[nH]c(SCC(=O)Nc2nc(-c3ccccc3)cs2)n1	none
Cc1cc(C)c2cc3c(N)c(C(=O)N4CCc5ccccc5C4)sc3nc2c1	none
O=C(Nc1ccncc1)C1CC(=O)N(Cc2ccccc2)C1 (configuration not stated)	none
Cc1ccc(OCCNC(=O)CNC(=O)Cc2cccc3ccccc23)cc1	none (no result: MCF10A rerep, SW480 rereplic, uPA generation)
CSc1ccccc1NC(=O)CN1c2ccccc2CC1C (configuration not stated)	MCF10A rerep inconclusive, SW480 rereplic 8.2µM
CNc1ccc(C(=O)OCC(=O)NC(=O)NC2CCCC2)cc1[N+](=O)[O-]	none
O=C(c1ccc(CN2CCc3ccccc3C2)cc1)N1CCN(c2ccc(F)cc2)CC1	MCF10A rerep 7.3µM
COc1ccc(S(=O)(=O)N2CCCCCC2)cc1NC(=O)CN(C)Cc1ccc2c(c1)OCO2	none
O=Cc1sc(Nc2ccccc2)nc1Cl	MCF10A rerep inconclusive
CCOC(=O)c1sc2ncn(CC(=O)N(CC)CC)c(=O)c2c1C	MCF10A rerep 15µM, SW480 rereplic inconclusive
O=C1NC(=S)S/C1=C\c1cccc([N+](=O)[O-])c1	MCF10A rerep 18.4µM, SW480 rereplic inconclusive
COc1ccc(N/C(N)=N/c2nc(CSc3nnc(C)s3)cc(=O)[nH]2)cc1	MCF10A rerep inconclusive, SW480 rereplic 3.3µM
c1ccc(-c2cc(-c3ccncc3)nc3ccc4ccccc4c23)cc1	MCF10A rerep 14.6µM, SW480 rereplic inconclusive
C[C@@H]1CC2[C@@H]3C[C@H](F)C4=CC(=O)C(Cl)=C[C@]4(C)[C@@]3(F)[C@H](O)C[C@]2(C)[C@@]1(O)C(=O)CO (some centres not stated)	none (no result: Giardia killer, uPA generation)
Cc1cc(CSc2ccccc2)ccc1NC(=O)c1ccc(Cl)c([N+](=O)[O-])c1	MCF10A rerep 18µM
O=C(NCc1ccco1)C1CC(c2ccccc2C(F)(F)F)=NO1 (configuration not stated)	uPA generation inconclusive
CCC(C)[C@H]1CNCCN1CCC12CC3CC(CC(C3)C1)C2 (some centres not stated)	none
Cc1cc(C)cc(NC(=O)c2cc3c(=O)n4ccccc4nc3s2)c1	MCF10A rerep inconclusive, SW480 rereplic 9.2µM
O=C(/C=C/c1c[nH]c2ccccc12)c1ccccc1	MCF10A rerep inconclusive, SW480 rereplic 18.4µM
CCC1=Nc2cc(C(=O)NCc3ccco3)ccc2Sc2ccc(Cl)cc21	MCF10A rerep 3.7µM, SW480 rereplic 7.9µM
O=C(CCl)N1N=C(c2ccco2)CC1c1cccs1 (configuration not stated)	MCF10A rerep 21µM, SW480 rereplic 3.3µM
CN(Cc1ccccc1)C(=O)c1ccc(NC(=O)Cc2ccc(NC(=O)C3CCCN(C(=O)CCc4ccccc4)C3)cc2)cc1 (configuration not stated)	MCF10A rerep inconclusive
O=C(Nc1ccc(Br)c(C(F)(F)F)c1)c1ccccc1	MCF10A rerep inconclusive, Giardia killer inconclusive
COC(=O)c1ccc2c(c1)C(C)(C)C(/C=C/c1ccc(O)cc1)=[N+]2C	MCF10A rerep 7.1µM, SW480 rereplic 6.3µM (no result: uPA generation)
C=C1[C@H](C)CN[C@H]1CCO	MCF10A rerep inconclusive
COc1ccc(C2=NOC(Cn3nc(C(=O)NCc4ccccc4OC)cc3-c3ccccc3)C2)cc1 (configuration not stated)	MCF10A rerep inconclusive
Cc1ccc(S(=O)(=O)N(C(=O)c2ccncc2)c2ccc3oc4c(c3c2)CCCC4)cc1[N+](=O)[O-]	MCF10A rerep 15µM
COc1ccc(CNC(=O)C(C#N)c2nc3ccccc3nc2N2CCCC2)cc1 (configuration not stated)	MCF10A rerep 12µM, SW480 rereplic inconclusive
O=C(Nc1nc2ccccc2[nH]1)NC1CCCCC1	none
CCOc1ccc(N2C(=O)S/C(=C\c3ccc(O)c(OCC)c3)C2=O)cc1	MCF10A rerep 16µM, SW480 rereplic inconclusive
Cc1c(CCCl)c(Cl)n2c(nc3ccccc32)c1C#N	MCF10A rerep 2.9µM, SW480 rereplic inconclusive
CC(C)(C)C1=CC(=Nc2ccccc2N)C=C(C(C)(C)C)C1=O	SW480 rereplic inconclusive
C=CC(C)(C)c1c(O)c(CC=C(C)C)c(O)c2c(=O)c3ccc(O)c(O)c3oc12	MCF10A rerep 23µM, SW480 rereplic inconclusive, uPA generation 11µM
CCCC1=NN2C(=N)/C(=C\c3cc(C)n(Cc4ccccc4)c3C)C(=O)N=C2S1	MCF10A rerep 23µM
O=c1oc2ccc3ccccc3c2cc1-c1nc2c(s1)CCc1ccccc1-2	none (no result: MCF10A rerep, SW480 rereplic, uPA generation)
COc1ccc2c(c1)/C(=C/c1cc(OC)c(OC)c(OC)c1)C(=O)N2	MCF10A rerep inconclusive, SW480 rereplic 2.6µM
O=C(NCc1ccco1)C1CC(c2cc(C(F)(F)F)cc(C(F)(F)F)c2)=NO1 (configuration not stated)	MCF10A rerep 6.51µM, SW480 rereplic 13µM, uPA generation inconclusive
O=C1Nc2ccc(Br)cc2/C1=C/C(=O)c1ccc2c(c1)OCO2	MCF10A rerep 3.7µM, SW480 rereplic inconclusive, uPA generation inconclusive
COc1ccc2[nH]cc(C(=O)CCl)c2c1	MCF10A rerep 20.6µM, SW480 rereplic inconclusive, uPA generation inconclusive
COc1cccc(C=NN2CCCCCC2)c1OC	MCF10A rerep inconclusive
Cc1ccc(S/C=C\C(=O)c2ccccc2)cc1	MCF10A rerep 4.1µM, SW480 rereplic inconclusive
O=C1c2cccc3cccc(c23)C(=O)N1OS(=O)(=O)c1ccc(Cl)cc1	none
CCN(Cc1ccccc1)c1ccc(/C=C(\C#N)c2ccccn2)cc1	MCF10A rerep 20.6µM
CCCc1cc(NCc2ccccn2)n2nc(C)c(-c3ccccc3)c2n1	MCF10A rerep inconclusive, SW480 rereplic 3.3µM
Cc1ccc(NC(=S)N/N=C2\CC(C)(C)Oc3ccc(O)cc32)cc1	MCF10A rerep 20.6µM
